Assay outcomes (PubChem BioAssay)
In the library only some 11% were active in any assay of this set; here they are far more common.
HP1b chromo inh = HTS for Inhibitors of HP1-beta Chromodomain Interactions with Methylated Histone Tails; Chromobox protein homolog 1 (Homo sapiens), P83916; AlphaScreen HP1-beta / biotin-H3K9me3 peptide binding; Potency, µM (series often up to 114 µM), for the others: at the top dose activity change, negative = inhibition, usual class: inhibitors; 390,000 tested, 0.56% active; also: potency is read from the fitted curve at half-maximal effect; nearly all actives have a fitted effect of over 70% in size
Target sequence (P83916 whole entry, looked up): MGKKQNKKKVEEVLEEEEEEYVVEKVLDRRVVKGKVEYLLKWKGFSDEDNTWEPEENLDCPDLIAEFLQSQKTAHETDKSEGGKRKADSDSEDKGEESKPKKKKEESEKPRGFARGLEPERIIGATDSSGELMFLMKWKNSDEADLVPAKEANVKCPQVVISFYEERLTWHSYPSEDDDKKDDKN
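AlphaScreen: HP1-beta (50 nM) preformed 30 min with biotin-H3(1-18)K9me3 peptide (50 nM) in PBS pH 7.4, 0.01% Tween-20. Compound added for 30 min at RT, then streptavidin donor/nickel chelate acceptor beads (10 ug/mL) for 30 min.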
BAZ2B inh = qHTS Assay for Inhibitors of BAZ2B; AID 504333, 2011; AlphaScreen BAZ2B-H3K14Ac peptide displacement; 360,000 tested, 4.4% active; Potency, µM (series often up to 114 µM), without a hit: top-dose activity change, negative = inhibition, usual class: inhibitors; Bromodomain adjacent to zinc finger domain protein 2B (Homo sapiens), Q9UIF8; also: potency is read from the fitted curve at half-maximal effect; % is scaled to controls: 0 for no effect and ±100 for the full control effect; nearly all actives have a fitted effect of over 60% in size
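Protein-peptide AlphaScreen: BAZ2B 50 nM, b-H3K14Ac 50 nM, 1x PBS pH 7.4 + 0.01% Tween-20. Preincubation 30 min RT; cpd 30 min RT (top 110 uM); beads 20 min RT, light-protected.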
PI5P4Ka inh = qHTS for Inhibitors of phosphatidylinositol 5-phosphate 4-kinase (PI5P4K); AID 652105, 2013; max response, %; PI5P4Kalpha enzyme, ADP-Glo luminescence, 60 min; active compounds read low; 330,000 tested, 1.2% active; active = max response of -50% or lower; inconclusive = between -30% and -50%; inactive = -30% or higher; also: value at the top dose of about 77 µM; % is scaled to controls: 0 for no effect and ±100 for the full control effect
Target sequence (P48426 whole entry, looked up): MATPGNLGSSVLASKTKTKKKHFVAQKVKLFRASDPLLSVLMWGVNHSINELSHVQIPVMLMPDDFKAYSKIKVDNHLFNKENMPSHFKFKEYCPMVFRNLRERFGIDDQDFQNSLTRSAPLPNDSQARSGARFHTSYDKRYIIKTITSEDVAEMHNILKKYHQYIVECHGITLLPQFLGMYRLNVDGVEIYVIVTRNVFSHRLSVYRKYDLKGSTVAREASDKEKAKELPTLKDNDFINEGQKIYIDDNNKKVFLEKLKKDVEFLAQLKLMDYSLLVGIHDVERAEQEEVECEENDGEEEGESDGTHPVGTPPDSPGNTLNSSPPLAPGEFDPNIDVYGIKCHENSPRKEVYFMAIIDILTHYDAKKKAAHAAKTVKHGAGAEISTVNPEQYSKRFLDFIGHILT
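Quantitative HTS of the MLSMR library against PI5P4Kalpha with substrate. ATP added last at 5 microM final; room temperature, 60 minutes. Remaining ATP depleted, ADP converted and read as luminescence.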
JMJD2A Tudor inh = qHTS Assay for Inhibitors of JMJD2A-Tudor Domain | Lysine-specific demethylase 4A (Homo sapiens), O75164 | AlphaScreen JMJD2A-Tudor / H3K4me3 peptide binding | Potency, µM (doses to about 114 µM), for the others: at the highest dose activity change, negative = inhibition, hits mostly inhibitors | 390,000 tested, 4.4% active | AID 504339, 2011; also: potency is read from the fitted curve at half-maximal effect; % is scaled to controls: 0 for no effect and ±100 for the full control effect; nearly all actives have a fitted effect of over 50% in size
L3MBTL1 block = qHTS Assay for the Inhibitors of L3MBTL1 | Lethal(3)malignant brain tumor-like protein 1 (Homo sapiens), Q9Y468 | AlphaScreen L3MBTL1–H3K9me1 peptide binding | Potency, µM (top dose mostly 57.1 µM), inactives show at the highest dose activity, negative = inhibition, most hits filed as inhibitors | 230,000 tested, 0.66% active; also: potency is read from the fitted curve at half-maximal effect; % is scaled to controls: 0 for no effect and ±100 for the full control effect; nearly all actives have a fitted effect of over 60% in size
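Displacement of a biotinylated histone H3(1-15) peptide monomethylated at Lys9 (75 nM) from L3MBTL1 (50 nM) was measured by AlphaScreen after a 30 min room-temperature compound incubation; cefsulodin titration served as intraplate control.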
G9a block = qHTS Assay for Inhibitors of Histone Lysine Methyltransferase G9a; Histone-lysine N-methyltransferase EHMT2 (Homo sapiens), Q96KQ7; G9a H3K9 monomethylation, AlphaScreen, 2 h; Potency, µM (highest dose often 102 µM), for inactives: at the top dose activity, negative = inhibition, most hits filed as inhibitors; 350,000 tested, 8.8% active; also: potency is read from the fitted curve at half-maximal effect; % is scaled to controls: 0 for no effect and ±100 for the full control effect; nearly all actives have a fitted effect of over 75% in size
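Readings reflect AlphaScreen signal from monomethyl-H3K9 antibody detection. HMT at 20 nM; substrate b-H3K9 500 nM; cofactor SAM 20 uM; 2 h RT reaction; compounds tested as titrations in qHTS with 15 min preincubation.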
* hit, by the source's call; ? = inconclusive; . = no result given; [ ] = another dose, or the depositor's remark. Unless noted, calls follow the shape of the dose curve; as a rule, active = well fitted inhibition curve with a large enough effect; inconclusive = small, poorly fitted or top-dose-only effect; inactive = no such curve, though single readings can be large or run the other way.

SMILES	HP1b chromo inh	BAZ2B inh	PI5P4Ka inh	JMJD2A Tudor inh	L3MBTL1 block	G9a block
Cc1cccc(OCC(=O)Nc2ccncc2)c1C	20%	2%	-4	-12%	3%	.
Cc1ccc(C)c(S(=O)(=O)N2CCN(CC(=O)NC(=O)NCc3ccco3)CC2)c1	?	-25%	?	50µM*	-10%	-33%
O=C(N/C=C\c1ccccc1)NCc1ccc(Cl)cc1	18%	2%	-4	-10%	4%	?
Cc1cc(C2N=C(N)Nc3nc4ccccc4n32)c(C)n1-c1ccccc1Cl (stereo unspecified)	-6%	?	.	?	?	?
O=S(=O)(Cc1ccccc1)N=Nc1c(O)[nH]c2ccc(Br)cc12	?	-24%	-7	22µM*	-11%	3.5µM*
Oc1[nH]c2ccccc2c1N=Nc1cccc(Cl)c1	61%	-9%	22	-24%	.	-17%[2.33 µM]
CC1=CC(=O)c2ccccc2C1=O	33%	?	0	10%	-18%	8.9µM*
Cc1[nH]c2ccccc2c1N=Nc1ccccc1F	?	40µM*	16	45µM*	.	40µM*
CCOc1ccc(CNS(=O)(=O)c2ccc3[nH]c4c(c3c2)CCCC4)cc1OC	?	45µM*	.	?	.	?
CCOC(=O)CNC(=O)CSc1nc(-c2cccc(C)c2)ns1	-21%	0%	-13	-1%	-17%	11µM*
COc1cc(Nc2cc(C)nc3ncnn23)cc(OC)c1OC	68%	8%	3	-7%	1%	45µM*
O=C(C(Cc1ccccc1)n1cccc1)N1CCN(Cc2ccccc2)CC1 (stereo unspecified)	1%	50µM*	3	?	.	32µM*
COc1ccc(-c2nc3cnc(N4CCOCC4)nc3n(CCc3ccccc3)c2=O)cc1	.	.	.	.	.	39%[0.501 µM]
COc1ccc(C(=O)NC2CC(=O)N(c3ccc4c(c3)OCCO4)C2)cc1 (stereo unspecified)	10%	2%	.	8%	.	1%[59 µM]
Clc1ccc(CNc2ccccc2NCc2ccc(Cl)nc2)cn1	1%	?	0	?	?	3.2µM*
Cc1ccc(S(=O)(=O)/N=C2/C=C(Sc3ncn[nH]3)C(=O)c3ccccc32)cc1	8.9µM*	45µM*	-100*	2.8µM*	-23%	0.56µM*
CCn1c2ccccc2c2cc(C3C(C#N)=C(C)NC(C)=C3C#N)ccc21	55%	10%	.	9%	18%	14%
COc1ccc(N2CCN(C(CNC(=O)c3ccc(C)cc3)c3ccc4c(c3)OCO4)CC2)cc1 (stereo unspecified)	-18%[57 µM]	20µM*	.	28µM*	.	8.9µM*
COc1ccc(CCNC(=O)CS(=O)Cc2nc(-c3ccc(C)cc3)oc2C)c(OC)c1 (stereo unspecified)	2%	?	.	-21%	.	-32%[59 µM]
O=C1c2ccccc2C(Nc2cccc(C(F)(F)F)c2)N1Cc1ccco1 (stereo unspecified)	18%	-7%	0	?	.	71µM*
Cc1ccc(N=Nc2c(O)[nH]c3ccc(F)cc23)cc1	10%	-30%	-1	-2%	-7%	20µM*
Cc1cc(N2CCOCC2)ccc1/C=C1\NC(=O)N(Cc2ccccc2)C1=O	36%	-29%	2	-7%	3%	50µM*
Cc1ccc(-c2csc(=Nc3ccccc3)n2CCCO)cc1	?	45µM*	.	35µM*	.	16µM*
CCCNC(=O)Cn1c(=O)n(CC2CCC(C(=O)NC)CC2)c(=O)c2sccc21 (stereo unspecified)	-3%	-16%	.	-16%	.	6%[59 µM]
CCN(CC)c1ccc(/C=N/OC(C)C(=O)Nc2ccc(C)cc2)cc1 (stereo unspecified)	-9%	?	13	-32%	-8%	-23%
SMILES	HP1b chromo inh	BAZ2B inh	PI5P4Ka inh	JMJD2A Tudor inh	L3MBTL1 block	G9a block
COc1cc(OC)c2ccc(=O)oc2c1C(CC(=O)N1CCOCC1)c1ccc2c(c1)OCO2 (stereo unspecified)	2%	-7%	0	-17%	.	11%[59 µM]
COc1ccc(S(=O)(=O)Nc2ccccc2N2CCOCC2)cc1[N+](=O)[O-]	2%	-30%	-4	-23%	.	.
CC1=Nn2c(nnc2-c2ccccc2Cl)SC1	50%	1%	0	-27%	-1%	22µM*
CCc1ccc(NC(=O)Cn2c(=O)ccc3cc(S(=O)(=O)N4CCCC4)ccc32)cc1	30%[57 µM]	2%	.	-9%	.	6%[59 µM]
Cc1ccc(CNC(=O)c2ccc(CN3CC(=O)N4CCCCC4C3=O)cc2)cc1 (stereo unspecified)	23%	0%	.	-6%	.	-14%[59 µM]
NC(=O)c1ccc(SCC(=O)OCC(=O)NCC2CCCCC2)c([N+](=O)[O-])c1	14%	8%	1	-6%	5%	45µM*
CCCc1nnc(NC(=O)Cn2c(=O)oc3ccccc32)s1	-25%	1%	-13	2%	-10%	?
O=C(CN1C(=O)COc2ccc(S(=O)(=O)N3CCOCC3)cc21)N1CCN(c2cccc(C(F)(F)F)c2)CC1	13%	-14%	.	-24%	.	-3%[59 µM]
O=c1[nH]c2cnn(-c3ccccc3)c2c(=O)n1O	14%	.	-3	56µM*	.	.
COc1ccc(CCNC(=O)CSc2n[nH]c(-c3ccccc3Cl)n2)cc1OC	18%[57 µM]	6%	.	-9%	.	8%[59 µM]
COCCNC(=O)C1Nc2ccc(C(F)(F)F)cc2C2C=CCC12 (stereo unspecified)	10%	.	-21	-30%	.	.
Cc1cc(S(=O)(=O)n2ccnc2C(C)C)cc([N+](=O)[O-])c1C	23%	-12%	.	-13%	.	8%[59 µM]
Cc1cccc(Cn2c(=O)n(Cc3ccccc3)c(=O)c3c2c2cc(C)ccc2n3C)c1	50%	2%	.	10%	.	-3%[59 µM]
COc1cccc2cc(C(=O)C3=C(O)C(=O)N(CCN(C)C)C3c3ccc(F)cc3)oc12 (stereo unspecified)	24%	-11%	.	-31%	-1%	50µM*
COc1ccc(-n2c(=O)c3c4c(sc3n(Cc3ccc(C(C)(C)C)cc3)c2=O)CCC4)c(OC)c1	-8%	-32%	.	?	.	?
O=C1/C(=C\c2ccco2)SC(=S)N1C1CCS(=O)(=O)C1 (stereo unspecified)	?	40µM*	?	56µM*	?	.
CN(C)c1ncnc2ccc(-c3ccc4c(c3)OCO4)cc12	.	.	.	.	.	-1%[0.501 µM]
O=C(NNc1ccccc1)C(=O)NNS(=O)(=O)c1ccc([N+](=O)[O-])cc1	11%	-27%	1	3.2µM*	8%	6.3µM*
CCc1nn2c(=O)cc(COC(=O)c3ccco3)nc2s1	-4%	-4%	.	-6%	.	10%[59 µM]
Cc1nn(CCC(=O)NNC(=S)Nc2ccccc2)c(C)c1Br	23%	8%	6	-8%	0%	13µM*
